The full list was thinned out, with hits kept by preference.
nsP2pro inh: Primary qHTS for inhibitors of NSP2Pro chikungunya virus (CHIKV); Potency, µM (highest dose often 24.9 µM), most hits filed as inhibitors; Polyprotein P1234 (Chikungunya virus (strain S27-African prototype)), Q8JUX6; FRET peptide cleavage, nsP2pro, fluorescence 1 h; 1.1% of 31,000 active; also: nearly all actives have a fitted effect of over 60% in size
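Recombinant nsP2pro (150 nM) was preincubated with compound 15 min at room temperature in 10 mM Tris-HCl pH 8.0, 0.01% Tween 20. Peptide 2 FRET substrate (2.5 uM) was then added and fluorescence read after 1 h. Seven-point series, up to 25 uM.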
CHIKV nsP2 cell: Secondary cell base assay for inhibitors of NSP2Pro Chikungunya virus (CHIKV); shares compounds with nsP2pro inh; cell-based CHIKV nsP2 protease reporter assay; Potency, µM (highest dose often 51.1 µM), usual class: inhibitors; 10% of 450 active; also: nearly all actives have a fitted effect of over 70% in size
Target sequence (Q8JUX6 220-798 limits assumed): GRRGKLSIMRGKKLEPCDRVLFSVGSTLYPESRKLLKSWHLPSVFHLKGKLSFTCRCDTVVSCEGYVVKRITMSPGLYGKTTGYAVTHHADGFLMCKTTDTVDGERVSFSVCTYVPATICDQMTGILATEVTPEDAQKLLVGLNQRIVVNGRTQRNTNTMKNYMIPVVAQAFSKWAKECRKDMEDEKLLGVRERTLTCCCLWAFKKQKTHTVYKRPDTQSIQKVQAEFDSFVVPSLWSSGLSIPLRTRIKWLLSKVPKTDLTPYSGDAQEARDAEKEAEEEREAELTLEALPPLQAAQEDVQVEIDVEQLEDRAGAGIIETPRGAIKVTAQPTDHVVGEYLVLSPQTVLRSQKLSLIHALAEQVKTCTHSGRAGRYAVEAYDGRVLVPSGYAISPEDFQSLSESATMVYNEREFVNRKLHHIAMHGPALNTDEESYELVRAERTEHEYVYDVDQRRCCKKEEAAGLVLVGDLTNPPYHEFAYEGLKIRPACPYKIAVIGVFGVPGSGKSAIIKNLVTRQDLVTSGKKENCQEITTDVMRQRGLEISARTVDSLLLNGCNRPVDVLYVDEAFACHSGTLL
NSP2 full ctr: Selectivity profile for inhibitors of NSP2Pro chikungunya virus (CHIKV): Full length NSP2 enzyme counterscreen (CHIKV-NSP2); shares compounds with nsP2pro inh; Full-length CHIKV NSP2 protease enzymatic counterscreen; Potency, µM (top dose mostly 50.7 µM), hits mostly inhibitors; 39% of 410 active; AID 1964101, 2024; also: nearly all actives have a fitted effect of over 65% in size
Furin counterscr: Selectivity profile for inhibitors of NSP2Pro chikungunya virus (CHIKV): Human furin counterscreen; shares compounds with nsP2pro inh; Recombinant human furin enzymatic counterscreen, fluorogenic substrate; Potency, µM (doses to about 50.6 µM), most hits filed as inhibitors; 6% of 410 active; AID 1964102, 2024
NS23 peptide cs: Selectivity profile for inhibitors of NSP2Pro chikungunya virus (CHIKV): Endogenous NS2/3 peptide Counterscreen; shares compounds with nsP2pro inh; Purified CHIKV nsP2 protease, endogenous NS2/3 peptide cleavage; AID 1964103, 2024; Potency, µM (highest dose often 51 µM), hits mostly inhibitors; 34% of 410 active; also: nearly all actives have a fitted effect of over 55% in size
Papain cs: Selectivity profile for inhibitors of NSP2Pro chikungunya virus (CHIKV): Papain Counterscreen. AID 1964104, 2024. 5% of 410 active. Potency, µM (doses to about 51 µM), most hits filed as inhibitors. shares compounds with nsP2pro inh. purified papain protease activity, enzymatic inhibition
nsP2pro confirm: Confirmatory qHTS for inhibitors of NSP2Pro chikungunya virus (CHIKV); CHIKV nsP2 protease enzymatic activity, qHTS; Potency, µM (titrated, usually from 25.5 µM), usual class: inhibitors; 43% of 410 active; shares compounds with nsP2pro inh; also: nearly all actives have a fitted effect of over 75% in size
HCV NS3 counter: Selectivity profile for inhibitors of NSP2Pro chikungunya virus (CHIKV): NS34A-HCV Counterscreen | HCV NS3/4A protease biochemical counterscreen | 20% of 410 active | Potency, µM (highest dose often 50.9 µM), most hits filed as inhibitors | shares compounds with nsP2pro inh; also: nearly all actives have a fitted effect of over 55% in size
Hits are given with their value; – = inactive; ? = inconclusive; ! = a repeat was not active. Calls follow the shape of the full dose curve.

SMILES	nsP2pro inh	others
Cc1cc(OCC(=O)N2CCN(CCc3ccncc3)CC2)ccc1Cl	–
Cc1ccc(S(=O)(=O)N(C)c2ccccc2C(=O)Nc2nc(-c3ccccc3)cs2)cc1	–
CS(=O)(=O)c1ncc(Cl)c(C(=O)N2CCN(c3cccc(Cl)c3)CC2)n1	1.6µM	CHIKV nsP2 cell=1.5µM;NSP2 full ctr=5.8µM;Furin counterscr=–;NS23 peptide cs=8.2µM;Papain cs=–;nsP2pro confirm=4.5µM;HCV NS3 counter=–
CCN1CCN(CC(O)COc2cccc(CNCc3cnn(CC)c3)c2)CC1 (stereo not drawn)	–
O=C(NC1CCCCC1)N1Cc2[nH]cnc2C[C@H]1c1nc(-c2ccccc2)no1	–
CCc1cc(C(=O)N2CCN(c3ccccc3)CC2)no1	–
O=C(O)c1ccc(OCCCOc2ccc(C(=O)O)cc2)cc1	–
O=C1CCCC2=C1C(c1cnccc1C(F)(F)F)N=C(Nc1nc3ccccc3o1)N2 (stereo not drawn)	–
CCCCCCCCCC(=O)OCCN1CCN(CC/C=C2\c3ccccc3Sc3ccc(C(F)(F)F)cc32)CC1	–
Cc1ccc(OCCn2c(CCNC(=O)c3ccccc3F)nc3ccccc32)cc1	–
O=C(O)c1ccc(-n2cccc2/C=C2\SC(=O)N(Cc3cccc(Cl)c3)C2=O)cc1	–
N#CC1=C(Nc2nc3ccccc3o2)OC2=C(C(=O)CCC2)C1c1[nH]ncc1Cl (stereo not drawn)	–
CCOC(=O)N1CCN(C(=O)Cn2sc3nc(C)cc(C)c3c2=O)CC1	3.9µM	CHIKV nsP2 cell=–;NSP2 full ctr=?;Furin counterscr=–;NS23 peptide cs=21µM;Papain cs=–;nsP2pro confirm=4µM;HCV NS3 counter=–
COC(=O)C1(O)C(OC(C)=O)CCC2C3(CC(c4ccoc4)OC3=O)C(C)=CCC21C(=O)OC (stereo not drawn)	1.9µM	CHIKV nsP2 cell=–;NSP2 full ctr=–;Furin counterscr=–;NS23 peptide cs=–;Papain cs=–;nsP2pro confirm=–;HCV NS3 counter=–
CC(NCc1cn(CCC(N)=O)c2ccccc12)c1ccccc1-n1cccn1 (stereo not drawn)	–
Cn1nc(-c2cccc(F)c2)c(N2CCCCC2)c1NC(=O)Nc1ccccc1	–
CCCCCCCCCCC(=O)O[C@H]1CC[C@H]2[C@@H]3CCC4=CC(=O)CC[C@]4(C)[C@H]3CC[C@]12C	–
O=C(O)CCN(O)C(=O)CCCCCCCCC1CC1	–
CCOc1ccc(CNC(=O)COc2cc(=O)n(C)c3ccccc23)cc1	?	CHIKV nsP2 cell=–
CC(C)(O)/C=C1/C(=O)C(C)(C)C(=O)C(C)(C)C1(O)O[C@@H]1O[C@H](COC(=O)c2cc(O)c(O)c(O)c2)[C@@H](O)[C@H](O)[C@H]1O (stereo partly drawn)	–
Cc1cn2nc([C@@H]3CCCCN3C(=O)c3cc(Cl)ccc3NS(C)(=O)=O)cc2nc1N1CC[C@H](N)C1	–
COc1cccc(CN2Cc3cc(NC(=O)Cc4cccs4)ccc3OCC2=O)c1OC	–
COC(=O)N[C@H](C(=O)N1CCC[C@H]1c1ncc(-c2ccc(-c3ccc(-c4cnc([C@@H]5CCCN5C(=O)[C@@H](NC(=O)OC)C(C)C)[nH]4)cc3)cc2)[nH]1)C(C)C	?	CHIKV nsP2 cell=–;NSP2 full ctr=?;Furin counterscr=–;NS23 peptide cs=–;Papain cs=–;nsP2pro confirm=?;HCV NS3 counter=–
O=c1[nH]c(-c2ccc(C(F)(F)F)cc2)nc2c1CSCC2	?	CHIKV nsP2 cell=–;NSP2 full ctr=–;Furin counterscr=–;NS23 peptide cs=–;Papain cs=–;nsP2pro confirm=–;HCV NS3 counter=–
O=[N+]([O-])c1ccc(-c2nc(Nc3ccc(F)c(F)c3)c3ccccc3n2)cc1	–
SMILES	nsP2pro inh	others
CN(Cc1cccc(N2CCN(Cc3c(Cl)ccc(Cl)c3Cl)CC2)c1)[S+](C)(=O)[O-]	–
O=C(Nc1nc(-c2ccccc2)cs1)c1ccncc1NS(=O)(=O)c1cccnc1	–
O=C(O)C1=NOC2CN(Cc3cscn3)CC12 (stereo not drawn)	–
Cc1cccc(-c2cccc(CN3CCC(N[S+](=O)([O-])c4c(C)noc4C)CC3)c2)c1	–
O=C(C1CC1)N1CCC(C(=O)N2CC(Oc3ccc4c(c3)OCO4)C2)CC1	7.9µM	CHIKV nsP2 cell=–;NSP2 full ctr=13µM;Furin counterscr=–;NS23 peptide cs=?;Papain cs=–;nsP2pro confirm=8µM;HCV NS3 counter=7.3µM
O=C(Nc1cccc(F)c1)c1cc(-c2ccc[nH]2)n[nH]1	–
O=C(NC1CC1)[C@@H]1CN(CCCc2ccccc2)C[C@H]1CO	–
N#Cc1ccc(S(=O)(=O)N2CCC(C3CCNC3)CC2)cc1 (stereo not drawn)	–
O=C(NCC(c1cccnc1)N1CCc2ccccc2C1)c1ccc(F)c(F)c1 (stereo not drawn)	?	CHIKV nsP2 cell=–
O=C(Nc1nnc(-c2cccs2)o1)c1ccc(Cl)cc1	–
Cc1cc(NS(=O)(=O)c2cc3c(cc2N[C@@H](C)CO)NC(=O)CC3)ccc1F	–
CN(C)CCc1c[nH]c2ccc(C[C@H]3COC(=O)N3)cc12	?	CHIKV nsP2 cell=–;NSP2 full ctr=–;Furin counterscr=–;NS23 peptide cs=–;Papain cs=–;nsP2pro confirm=?;HCV NS3 counter=–

Source: PubChem (National Center for Advancing Translational Sciences (NCATS))
